NPC1 prom act – activators of NPC1 promoter; Huh7 NPC1 promoter luciferase reporter, 24 h; Potency, µM (top dose mostly 9.22 µM), inactives show top-dose activation, usual class: activators; hit rate 2.4% among 320,000; AID 485313; also: % of control where 0% means no effect; nearly all actives have a fitted effect of over 60% in size
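Luciferase expression driven by the NPC1 promoter was measured in stably transfected Huh7 cells after a 24 h compound incubation, using a luciferase reagent and a luminescence read.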
KinaseGlo FLuc – Kinase-Glo luciferase inhibition (counter-screen) | Q27757 | hit rate 0.28% among 200,000 | Potency, µM (top dose mostly 38.3 µM), inactives show at the highest dose activity change, negative = inhibition, actives largely listed as inhibitors | Kinase-Glo luciferase, ATP luminescence, 8 min; also: % is scaled to controls: 0 for no effect and ±100 for the full control effect; nearly all actives have a fitted effect of over 60% in size
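Substrate mix (final 50 mM imidazole pH 7.2, 50 mM KCl, 7 mM MgCl2, 10 uM ATP, 0.01% Tween 20, 0.05% BSA) plus pin-tool compound, then Kinase-Glo detection mix; 8 min ambient, luminescence read.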
FLuc modulator – inhibits or activates purified firefly luciferase, miR-21 counter-screen. hit rate 6.9% among 360,000. P08659. AID 588342. purified FLuc, Km substrates, luminescence inhibition. Potency, µM (highest dose often 57.5 µM), without a hit: at the highest dose activity change, negative = inhibition, actives largely listed as inhibitors;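 also: plate controls were vehicle for no effect and reference inhibitor for full effect; nearly all actives have a fitted effect of over 55% in size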
Target sequence (P08659 whole entry, looked up): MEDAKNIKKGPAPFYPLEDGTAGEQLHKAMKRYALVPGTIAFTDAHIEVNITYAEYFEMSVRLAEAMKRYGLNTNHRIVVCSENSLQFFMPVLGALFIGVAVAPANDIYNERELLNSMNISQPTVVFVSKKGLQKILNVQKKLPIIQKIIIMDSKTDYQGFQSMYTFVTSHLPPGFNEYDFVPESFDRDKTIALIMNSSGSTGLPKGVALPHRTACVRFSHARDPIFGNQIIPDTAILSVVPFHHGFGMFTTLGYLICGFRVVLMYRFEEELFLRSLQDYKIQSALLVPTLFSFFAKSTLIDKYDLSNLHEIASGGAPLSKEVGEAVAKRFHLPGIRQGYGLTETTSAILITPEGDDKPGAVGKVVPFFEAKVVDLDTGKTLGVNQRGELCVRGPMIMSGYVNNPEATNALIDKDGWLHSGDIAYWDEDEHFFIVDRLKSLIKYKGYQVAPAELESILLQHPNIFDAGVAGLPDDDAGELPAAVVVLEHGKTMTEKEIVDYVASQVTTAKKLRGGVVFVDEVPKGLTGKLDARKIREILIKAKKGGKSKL
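Purified P. pyralis luciferase, 10 nM final, with Km-level 10 uM D-luciferin and 10 uM ATP in 50 mM Tris acetate pH 7.5, 10 mM Mg acetate, 0.01% Tween-20, 0.05% BSA; 6-point qHTS titration about 60 µM downward; luminescence read.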
Rab9 prom act – activators of Rab9 promoter. hit rate 2.8% among 320,000. Potency, µM (series often up to 9.22 µM), for the others: top-dose activation, negative = inhibition, actives largely listed as activators. Huh7 Rab9 promoter-luciferase reporter, luminescence, 24 h; also: % of control where 0% means no effect; nearly all actives have a fitted effect of over 60% in size
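Huh7 cells stably carrying a Rab9 promoter-luciferase reporter, 1500 cells per well in OP-MEM I with 10% FBS, treated with compound 24 hours at 37C. Luciferase activity read by luminescence after 10 minutes with Amplite reagent.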
SMN2 splice up – SMN2 splice variant enhancement. HEK293 SMN2-luciferase splicing reporter, luminescence, 30-36 h. Potency, µM (highest dose often 46.1 µM), inactives show at the highest dose activity change, positive = activation, hits mostly activators. hit rate 2.8% among 210,000. AID 1458; also: % of control where 0% means no effect; nearly all actives have a fitted effect of over 55% in size
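qHTS luciferase splicing reporter: luminescence rises when SMN2 exon 7 is included in transfected HEK293 cells. Compound exposure lasted 30-36 h at 37C, with 4.5 mM final sodium butyrate as control, followed by a ONE-Glo read.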
Active calls of the source: *; ? = inconclusive; nt = not tested or not shown; [ ] = remark or other dose. Compounds with a hit are over-represented: about 7.3% of the library has one in this group of screens. Calls follow the shape of the dose curve; as a rule, active = well fitted curve in the direction sought with a large enough effect; inconclusive = small, poorly fitted or top-dose-only effect, or another doubt; inactive = no such curve, though single readings can be large; an effect the other way counts as inactive or inconclusive. Potency is read from the fitted curve at half-maximal effect.

SMILES	NPC1 prom act	KinaseGlo FLuc	FLuc modulator	Rab9 prom act	SMN2 splice up
CCN1CCN(C(=O)c2cc(COc3ccc(C(C)=O)cc3OC)on2)CC1	2.2µM*	nt	12µM*	3.2µM*	nt
N/C(=N\OC(=O)CCC1CCCC1)c1cccnc1	-1%	-3%	13µM*	0%	15%
O=C(Nc1nc(-c2ccco2)c(-c2ccco2)s1)C1CCC1	0%	-4%	19µM*	-6%	13%
O=C(COC(=O)c1ccc[nH]c1=O)c1ccc(Cl)s1	-4%	-3%	15µM*	3%	8%
CNc1ncnc2sc(-c3ccccc3)cc12	2%	nt	?	4%	nt
CCOc1cc(/C=C2\C(=O)NN(c3ccccc3)C2=O)cc([N+](=O)[O-])c1O	-2%	-3%	17µM*	1%	23%
O=C(CSc1nnc(-c2ccccn2)o1)Nc1ccccc1Cl	?	nt	0%	0.56µM*	nt
CN(C)c1ccc(NC(=O)C(=O)C2C(=O)Nc3ccccc32)cc1 (centres undefined)	24%	nt	11µM*	21%	nt
CCOC(=O)c1c(-c2ccc(C)cc2)csc1NC(=O)c1cc(=O)c2cc(Cl)ccc2o1	nt	nt	2%	nt	nt
c1ccc(CN2CCC3(CC2)SSC2(CCN(Cc4ccccc4)CC2)SS3)cc1	nt	-3%[7.66 µM]	nt	nt	-3%[9.22 µM]
Cc1nn(-c2ccccc2)c(Cl)c1/C=N/Nc1nncc(=O)[nH]1	3%	nt	15µM*	-2%	nt
O=C(Nc1cccnc1)Nc1ccc(Cl)cc1Cl	-3%	1%	?	3%	14%
COc1cccc(CNC(=O)Nc2cc(C(=O)NCc3cccc(F)c3)ccc2N2CCCC2)c1	nt	nt	-6%	nt	nt
Cc1cc(NC(=O)CSc2nnc(-c3ccc4c(c3)OCCO4)o2)no1	?	11%	?	?	7.1µM*
Cc1ccc(S(=O)(=O)NC(=O)Nc2ncn[nH]2)cc1	nt	-3%[7.66 µM]	nt	nt	-3%[9.22 µM]
CCN(CC)c1ccc(N=Cc2ccc([N+](=O)[O-])o2)cc1	14%	-20%	6.7µM*	22%	-15%
Cc1ccc(C(=O)NCC(=O)Nc2cc(C)ccn2)cc1	5%	nt	27µM*	11%	nt
CCCOc1ccc(-c2cc(C(=O)NCC3CCCO3)c3ccccc3n2)cc1 (centres undefined)	12%	-2%	3µM*	20%	9%
Cc1ccc(S(=O)(=O)Nc2cc3c(cc2NCc2ccccc2)n(C)c(=O)n3C)cc1	nt	nt	?	nt	14µM*
COc1ccc(-c2cc(C(F)(F)F)n3nc(C(=O)N4CCCCC4)cc3n2)cc1	2%	-5%	?	-2%	-10%
CCOC(=O)C1=C(C)C/C(=N\NC(=O)c2ccccc2O)CC1	?	nt	7.6µM*	?	nt
Cc1ccc(C(=O)c2ccc(C)cc2)cc1	2%	-4%	?	1%	-33%
Cc1ccc(-c2ccc(CO)o2)cc1N	8%	-4%	-18%	-9%	-47%
COc1ccc(CNC(=O)CCc2c(C)nc3c(c2C)c(=O)n(C)c(=O)n3C)cc1	nt	nt	-6%	nt	4%
COc1ccc(-c2cc3ccccc3oc2=O)cc1NC(=O)c1cccnc1	-6%	3%	11µM*	7%	-5%
SMILES	NPC1 prom act	KinaseGlo FLuc	FLuc modulator	Rab9 prom act	SMN2 splice up
Cc1ccccc1Nc1nc(N)nc(COC(=O)c2cccn2C)n1	3.5µM*	-3%	17µM*	?	11µM*
CCCc1cc2c(=O)c(-c3nc4ccccc4s3)c(COCC(=O)O)oc2cc1O	2%	-2%	9.5µM*	?	51%
Cc1nn(C(C)C(=O)NCC2CCCO2)c(=O)c2c1sc1ccccc12 (centres undefined)	2%	nt	-2%	-6%	nt
CCc1ccc(C2CC(=O)c3c([nH]c(C(=O)OC4CCC(C)CC4)c3C)C2)cc1 (centres undefined)	nt	nt	1%	nt	9%
CC(C)c1ccc(CNc2nc(-c3ccco3)nn2S(=O)(=O)c2ccc3ccccc3c2)cc1	nt	nt	-7%	nt	nt
Cc1cccc(C)c1NC(=O)c1ccc2nc(CCc3ccccc3)oc2c1	nt	nt	-16%	nt	nt
OC(c1ccccc1)c1nc2ccccc2n1Cc1c(F)cccc1Cl (centres undefined)	nt	nt	-2%	nt	9%
CCOC(=O)c1sc2nc3c(SCC(=O)O)cc(C(=O)c4ccccc4O)cn3c(=O)c2c1C	18%	-10%	2.4µM*	13%	19%
COc1ccc(CCNC(=O)CCc2cn(Cc3ccc(C)cc3)c3ccccc23)cc1OC	nt	nt	3%	nt	nt
Cc1ccc(C)c(NC(=O)CN(C)S(=O)(=O)c2ccc3c(c2)CCC(=O)N3)c1	nt	nt	4%	nt	-25%
N/C(=N\OC(=O)Cc1ccccc1)c1ccc(Br)cc1	2%	0%	?	4%	-30%
O=C(CSc1nnc(-c2ccccc2)o1)Oc1ccc(Br)cc1	-2%	0%	3%	12%	5%
COc1ccc2nc(N3CCCC3)c(C#N)cc2c1	21%	-1%	11µM*	26%	-22%
CC(=O)Nc1cc(-c2nc3ccccc3o2)ccc1Cl	15%	nt	17µM*	?	nt
COc1ccc(C)cc1Nc1nc(N)c2cc(OC)c(OC)cc2n1	2%	nt	?	-1%	2%
COc1ccc(NC(=O)Cn2nc3c(cc2=O)CCCC3)cc1Cl	nt	nt	-5%	nt	nt
Clc1ccc2c(c1)N(CCCN1CCCC13CCCCC3)c1ccccc1S2	nt	-1%[7.66 µM]	nt	nt	2%[9.22 µM]
Nc1ccc(C(=O)Oc2ccc([N+](=O)[O-])cc2)c(O)c1	-2%	nt	15µM*	2%	nt
O=C1CCCC/C1=C/Nc1ccc(C(=O)O)cc1	25%	-15%	12µM*	?	-27%
COCCCn1c(SCc2cccc(Cl)c2)nc2c(sc3ccccc32)c1=O	nt	nt	-6%	nt	nt
O=c1[nH]c(CSc2ccccn2)nc2c1cnn2-c1ccccc1	17%	-4%	?	16%	-4%
CCC(C)c1ccc(NC(=O)c2cccnc2)cc1 (centres undefined)	2.8µM*	-1%	12µM*	2.5µM*	13µM*
COc1ccc(/C=N/Nc2nc(Nc3ccccc3)nc(N3CCCC3)n2)cc1[N+](=O)[O-]	-9%	-1%	-13%	-19%	0%
Cc1ccsc1C(=O)OC1CCOC1=O (centres undefined)	-2%	-1%	2%	-1%	25µM*
Cc1ccc(Nc2nnc(SCC(=O)NC3CC3)s2)cc1	0%	nt	7.6µM*	6%	nt
Cc1cc([N+](=O)[O-])ccc1NC(=O)c1cc2ccccc2o1	?	nt	?	2.5µM*	nt
COc1ccccc1/C=C/C=N/NC(=O)c1ccco1	?	nt	17µM*	?	nt
Oc1c(C=Nc2ccc(Cl)cn2)sc2ccccc12	?	nt	0.34µM*	?	nt
Cc1cccc(N2CCN(C(=O)c3cnn(-c4cccc(Cl)c4C)c3C3CCNCC3)CC2)c1C	nt	nt	-2%	nt	nt

Screens as filed in PubChem BioAssay.
